Only some compounds are listed: those with a hit (about 6% of all), similar ones and a draw of the others.
D1 antagonist: antagonists of human D1 dopamine receptor | P21728 | HEK293 TREx D1 cells, calcium flux, dopamine EC80; stronger effect = lower value | activity change, negative = inhibition, % at 10 µM | 360,000 tested, 3.2% active | AID 504652; in the data active = activity change below about -30%
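Tetracycline-induced HEK293 T-REx cells with force-coupled D1 receptor were loaded with a no-wash calcium dye. Compound was added after a 10 s baseline and read kinetically for 180 s; EC80 dopamine was then added and calcium flux followed another 180 s.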
D1 potentiator: potentiators of human D1 dopamine receptor | P21728 | HEK293 TREx D1 cells, calcium flux, dopamine EC20 potentiation | potentiation, % at 10 µM | 360,000 tested, 0.036% active; in the data active = potentiation above about 30%
D1 ag: activates the human D1 dopamine receptor | P21728 | HEK293 T-REx D1 cells, calcium flux, agonist mode | activation, % at 2 µM | 360,000 tested, 1% active | AID 504660; in the data active = activation above about 30%
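Tetracycline-induced HEK293 TREx D1 cells, force-coupled to calcium signalling, were dye-loaded with a no-wash calcium kit. Compound was pin-added after a 10 s baseline. Fluorescence was read kinetically at 1 cycle/s for 180 s, with calcium rises flagged as agonism.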
DRD3 agonist: activates the human D3 dopamine receptor; P35462; D3R DiscoveRx beta-arrestin cells, luminescence, 90 min; max activation, %; 410,000 tested, 0.58% active; in the data active = max activation above about 30%
Target sequence (P35462 whole entry, looked up): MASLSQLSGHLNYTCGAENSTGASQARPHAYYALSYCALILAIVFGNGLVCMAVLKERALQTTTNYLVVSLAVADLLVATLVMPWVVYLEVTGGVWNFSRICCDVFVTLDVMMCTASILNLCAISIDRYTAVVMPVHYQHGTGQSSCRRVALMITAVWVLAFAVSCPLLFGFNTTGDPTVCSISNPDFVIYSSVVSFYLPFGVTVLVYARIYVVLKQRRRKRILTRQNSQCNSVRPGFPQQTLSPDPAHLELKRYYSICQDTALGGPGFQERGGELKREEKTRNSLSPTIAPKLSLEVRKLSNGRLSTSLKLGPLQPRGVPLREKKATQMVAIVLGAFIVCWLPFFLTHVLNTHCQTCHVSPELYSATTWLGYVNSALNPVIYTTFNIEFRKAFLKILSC
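Cells at 1500/well, incubated overnight, then treated with pinned compounds (dopamine as control) for 90 min at 37 degrees C. DiscoveRx reagent added for 30 - 60 minutes at room temperature; luminescence read.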
D3 antag: D3 dopamine receptor (human) antagonism | D3R cells, DiscoveRx beta-arrestin luminescence, antagonist mode; stronger effect = lower value | max response, negative = inhibition, % | 360,000 tested, 2.5% active; in the data active = max response below about -50%; inconclusive = no clear call, values can overlap the other calls
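Cells plated overnight at 1500 cells/well, then exposed to library compounds with dopamine controls for 90 minutes at 37 degrees C. DiscoveRx reagent added for 30–60 minutes at room temperature; luminescence read, quantitative HTS format.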
Hits are given with their value; 0 = inactive; ? = inconclusive; - = no result shown; ! = not active in a repeat.

SMILES	D1 antagonist	D1 potentiator	D1 ag	DRD3 agonist	D3 antag
O=C1NCN(c2ccccc2)C12CCN(CCCC(c1ccc(F)cc1)c1ccc(F)cc1)CC2	0	0	0	0	-104
COc1ccc([C@@H]2COc3c(ccc4c3C=CC(C)(C)O4)C2)c(OC)c1	-	-	-	33	0
CSc1oc(-c2ccccc2)nc1S(=O)(=O)c1ccc(C)cc1	-35.2	0	0	0	0
O=C(COC(=O)CSc1ccc([N+](=O)[O-])cc1)NCCCc1ccccc1	-33	0	0	0	0
O=C(O)c1ccccc1C(=O)N1CC=C(c2ccccc2)CC1	-39	0	0	0	0
CCC(=O)Nc1cccc(C2=NOC3(C2)C[C@@H](C(N)=O)N(C(=O)COc2ccc(Cl)cc2)C3)c1 (some centres undefined)	0	0	0	0	0
Cc1cccc(OCC(O)CN2CCN(c3ccccn3)CC2)c1C (centres undefined)	0	0	0	68.5	0
CCOc1ccc(Cn2c(CNS(=O)(=O)c3ccc(C(C)(C)C)cc3)nc3cccnc32)cc1	0	0	0	0	-
O=C(O)c1ccc(NC2=C/C(=N/S(=O)(=O)c3cccs3)c3ccccc3C2=O)cc1	-	-	-	0	-84
O=C(C1=C[C@@H](c2ccc(Br)cc2)C[C@@H](OCc2ccc(CO)cc2)O1)N1CCOCC1	0	0	0	0	0
COc1ccc(S(=O)(=O)Nc2cccc(-c3ccc(N4CCC(C)CC4)nn3)c2)cc1OC	0	0	0	0	-
O=C(O)c1ccccc1C(=O)N1CCN(c2cccc(Cl)c2)CC1	-44	0	0	0	-55
COc1ccc(OCc2cc(C(=O)N(Cc3nccn3C)C(C)C)no2)c2ccccc12	0	0	0	0	0
O=C(CN1C(=O)CCSc2ccc(S(=O)(=O)N3CCCC3)cc21)Nc1cccc(Cl)c1	0	0	0	0	-
COc1ccc(-n2ccnc(NCCc3ccc(S(N)(=O)=O)cc3)c2=O)cc1Cl	0	0	0	0	-
CC1(C)C(C#N)=C(N)OC2=C1C(=O)CCC2	0	0	0	0	0
COc1ccc([C@H]2CC(=O)C=C(c3cc(C)ccc3F)C2)cc1	0	0	0	0	0
COc1ccccc1CNC(=O)CCc1c(C)nc2c(c(C)nn2-c2ccc(C)c(C)c2)c1C	-73	0	0	0	-
O=C(COc1ccccc1Cl)Nc1ccc2[nH]c(=O)[nH]c2c1	0	0	0	0	-60.8
Cc1ccc(-c2csc3nc[nH]c(=O)c23)cc1C	0	0	0	0	0
O=S(=O)(N1CCCCC1)N1CCN(CC(O)COc2ccc3cc(Br)ccc3c2)CC1 (centres undefined)	0	0	0	0	0
CN(CCOC(=O)c1ccc2c(c1)OCCO2)C(C)(C)C	0	0	0	0	0
CCC1(c2ccccc2)NC(=O)N(CC(=O)N2CCc3ccccc32)C1=O (centres undefined)	-	-	-	0	0
O=C(CSc1ncc(-c2ccccc2)[nH]1)Nc1cccc(Br)c1	0	0	0	0	-
O=c1c2cc(NC(=S)N3CCC(N4CCCCC4)CC3)ccc2nc2n1CCCCC2	-38	0	0	0	0
SMILES	D1 antagonist	D1 potentiator	D1 ag	DRD3 agonist	D3 antag
O=C(CCNC(=O)c1ccc([N+](=O)[O-])cc1)Oc1ccc(F)c(F)c1	-	-	-	0	?
O=C(O)c1cccc(NC(=S)NC(=O)c2cncc(Br)c2)c1	-	-	-	0	-63
Cc1cccc(NC(=O)CSc2nc3ccccc3nc2N2CCOCC2)c1C	0	0	0	0	-
CCCOc1ccc(C2=CC(=O)C[C@H](c3ccc(OC)cc3)C2)cc1	0	0	0	36	0
C/C=C/c1ccc(OCC(=O)Nc2ccc(C(N)=O)cc2)c(OC)c1	-53.4	0	0	0	0
COc1ccc(/C=C/C(=O)OCC(=O)Nc2cc(S(=O)(=O)N(C)C)ccc2Cl)cc1	-34	0	0	0	0
Cc1c(C(=O)OCC2CCCCC2)[nH]c2c1C(=O)CC(c1ccccc1Cl)C2 (centres undefined)	0	0	0	0	-
O=S(=O)(c1ccc2c(c1)CCN2)N1CCCCCC1	0	0	0	0	-
C=C1C(=O)O[C@@H]2C[C@@H](C)[C@@H]3C=CC(=O)[C@@]3(C)[C@@H](OC(C)=O)[C@H]12	0	0	0	0	-84
CC(OC(=O)C1CCN(c2ccc(C(F)(F)F)cn2)CC1)C(=O)Nc1ccc(S(N)(=O)=O)cc1 (centres undefined)	0	0	0	0	0
COc1ccc(Cc2nnc(NC(=O)Nc3ccc(C)cc3)s2)cc1OC	0	0	0	0	0
CCOC(=O)c1ccc(NC2=CC(c3ccc(O)c(OCC)c3)N(c3ccc(C(=O)OCC)cc3)C2=O)cc1 (centres undefined)	0	0	0	0	-
CN(C)CC/C=C1/c2ccccc2Sc2c(O)cc(Cl)cc21	-93.8	0	43.7	0	?
O=C(OCc1ccco1)c1ccc2c(c1)N(Cc1cccc(F)c1)C(=O)c1ccccc1S2	0	0	0	0	-
S=C(c1ccc(Cl)cc1)N1CCN(Cc2ccccc2)CC1	0	0	0	0	-69
CC(C)NC(=S)Nc1ccc2nc3n(c(=O)c2c1)CCCCC3	-79	0	0	0	0
O=C(O)Cn1cc(/C=N/NC(=O)c2cc3cc(Br)ccc3o2)c2ccccc21	-33	0	0	0	0
CC(=O)Nc1cc2c(s1)c1cnn(Cc3ccccc3F)c(=O)c1n2C	0	0	0	-	-
CCOC(=O)c1nnn2c1nc(N1CCCCC1)c1ccccc12	-42	0	0	0	0
CC(C)(C)OC(=O)C[C@@H]1C/C=C\C[C@H](CC(=O)N(CCO)Cc2ccccc2)C(=O)NC[C@@H](c2ccccc2)OC1=O	-	-	-	0	-96
CCc1nn(CC(=O)N(CC)Cc2ccccc2)c(=O)c2cc3occc3n12	0	0	0	0	-
O=C1Nc2ccc(S(=O)(=O)NCCC3=CCCCC3)c3cccc1c23	-37	0	0	0	0
COc1ccc(CNC(=O)C2CCN(C(=O)N3CC(C)Oc4ccc(C)cc43)CC2)cc1 (centres undefined)	0	0	0	0	-
CCOc1ccc(CNC(=O)CCn2c(=O)c3cccn3c3ccc(F)cc32)cc1	0	0	0	0	-
COc1ccc(Nc2cc(C(=O)NCCCN3CCN(c4ccccc4F)CC3)c3ccccc3n2)c(OC)c1	-42.4	0	0	0	-
SMILES	D1 antagonist	D1 potentiator	D1 ag	DRD3 agonist	D3 antag
CCOC(=O)c1cccc(NC(=O)c2cn(-c3cccc(OC)c3)c(=O)c3ccccc23)c1	0	0	0	0	-
Cc1ccc(C2CC(=O)Nc3cc4c(cc32)OCCO4)cc1Br (centres undefined)	0	0	0	0	-
O=C(CN1C(=O)S/C(=C\c2cc(Cl)c(O)c(Cl)c2)C1=O)Nc1ccccc1	0	0	48	0	0
O=C(OCc1ccccc1)C1CCN(S(=O)(=O)c2cccs2)CC1	-	-	-	0	0
CCN(CC)CCOC(=O)c1ccc(NC(=O)c2cc3c(=O)n(CC)c4ccccc4c3s2)cc1	0	0	0	0	-
Cn1c(Nc2ccccc2)nc2ccccc21	-46	0	0	0	0
O=C(Nc1ccccc1C(F)(F)F)C1CCN(c2nnc(-n3cccc3)s2)CC1	0	0	0	0	-
Cn1c(=O)oc2cc(S(=O)(=O)Nc3ccccc3O)ccc21	-40!	0	0	0	0
CCc1cccc(NC(=O)Cn2c(=O)n(Cc3ccccc3)c(=O)c3c2c2cc(OC)ccc2n3C)c1	0	0	0	0	-

Screens from PubChem.
